Reference: PubChem BioAssay AID1259343 (VanderVen Lab, College of Veterinary Medicine, Cornell …, 2017)
Out of some 6,200 compounds screened, about 2,900 (47%) were called active. The set was probably picked from earlier hits. Some of the results follow. A number with no mark means an inactive call. Cut-off read from the data, not from the text of the source: active = inhibition above about 50%; inactive = the rest.

Assay: Mycobacterium tuberculosis growth inhibition, primary screen (AID 1259343)
Conditions: inhibition: at 10 µM, stronger effect = higher value; outcome: 10 uM

Structure (SMILES)	inhibition
O=C(NCCCc1ccccc1)c1cc(=O)c(OCc2ccccc2)co1	99.7% (active)
CN(Cc1cccc(Cn2cccn2)c1)Cc1cc(-c2ccccc2)no1	61.2% (active)
Fc1cccc(CNCC2CC(c3ccc(Cl)c(Cl)c3)=NO2)c1 (stereo not drawn)	57.1% (active)
CC(NC(=O)c1cc(Cl)ccc1NS(C)(=O)=O)c1ccc2c(c1)OCO2 (stereo not drawn)	7.73%
CC(C)c1cc(=O)[nH]c(-n2nc(-c3cccs3)cc2NC(=O)CCc2ccccc2)n1	19.2%
O=C1c2ccccc2C(=O)c2c1oc1c3c(ccc21)OCN(C1CCCC1)C3	99.5% (active)
CC(C)(C)c1nc2sc3c(c2c(=O)o1)CCCC3	25.7%
NC(=NS(=O)(=O)c1ccc(Cl)cc1)c1ccc(Cl)cc1	15.6%
COc1cccc(Nc2nccc3c2cc(-c2ccccc2)n3C)c1	87.3% (active)
CN(C)c1ccc(N=C2N=C(Nc3ccc(N(C)C)cc3)c3ccccc32)cc1	44.8%
Brc1ccc(NN=C(N=Nc2nn[nH]n2)c2ccccc2)cc1	29.1%
CSCCC(=O)N1CCCC(C(=O)Nc2ccc(-c3cccc(F)c3)cc2)C1 (stereo not drawn)	36.2%
CCc1ccc(NC(=O)CCn2cnc3c([nH]c4ccccc43)c2=O)cc1	95.4% (active)
CC(=NNc1nc2ccccc2s1)c1cc2ccccc2o1	3.87%
C=CC(=O)Nc1cccc(Sc2nc(Nc3ccc(N4CCN(C)CC4)cc3)ncc2Cl)c1	33.2%
Fc1ccc(OCc2nnc(-c3ccc(Br)cc3)o2)cc1	-26.1%
O=C(Nc1ccc(-c2cccc(F)c2)cc1)C1CCCN(C(=O)C2CCOCC2)C1 (stereo not drawn)	76.7% (active)
Cc1cc2cccc(C(=O)N3CCN4CCN(C)C(=O)C4C3)c2o1 (stereo not drawn)	0.8%
O=[N+]([O-])c1ccc2nc(C(F)(F)F)[nH]c2c1	102% (active)
O=C(CCl)N1CCSC1c1ccccc1F (stereo not drawn)	99.6% (active)
O=S(=O)(NC1CCCc2ccccc21)c1ccc(Br)cc1 (stereo not drawn)	10.2%

Structure (SMILES)	inhibition
O=c1[nH]c2ccc(-c3csc(-c4ccc(F)cc4)n3)cc2o1	39.4%
O=S(=O)(Nc1ccc(OC(F)F)c(Cl)c1)c1ccc(Cl)c(Cl)c1	-2.94%
CC(C)OC(=O)c1ccc(COc2ccc(C(C)(C)C)cc2)o1	75.8% (active)
Cc1ccc(N=Nc2cn[nH]c2C)cc1	-8.23%
O=c1c(Br)cccc(Br)c1O	99.7% (active)
CC(C)(C)n1cccc(/C=N\NC(N)=S)c1=S	-2.91%
c1cncc(COC2CCCN(Cc3nc(-c4ccc5c(c4)OCO5)no3)C2)c1 (stereo not drawn)	75.8% (active)
COc1ccc(NC(=O)N2CCCC(C(=O)c3sccc3C)C2)cc1OC (stereo not drawn)	23.7%
CC(Nc1cc(N2CCNCC2)ccc1[N+](=O)[O-])C12CC3CC(CC(C3)C1)C2 (stereo not drawn)	59.9% (active)
O=C1Nc2ccc(Br)cc2C12Nc1ccccc1S2 (stereo not drawn)	5.83%
CCCCC1CCC(C(=O)Nc2noc3ncccc23)CC1 (stereo not drawn)	99.3% (active)
CCCC(C)C(=O)Nc1ccc(-c2nccs2)cc1 (stereo not drawn)	89.9% (active)
Cc1noc(-c2cc(Br)cc(Br)c2O)n1	101% (active)
O=C(Nc1ncc(Cl)s1)c1ccc(Cl)cn1	81.3% (active)
CC(c1nc(-c2cccs2)no1)N1CCC(c2ccccc2)CC1 (stereo not drawn)	-41.5%
COc1cc(S(=O)(=O)N2CCN(c3ccccc3C)CC2)ccc1Cl	12.3%
COc1cc(C(=O)Nc2cc(C3CC3)nn2-c2nc(C)cc(=O)[nH]2)cc(OC)c1OC	101% (active)
CCCCOc1ccc(C(=O)Nc2cc(C)nn2-c2nc(CCC)cc(=O)[nH]2)cc1	101% (active)
Cc1cccc(NC(=O)/C=C/C2=C(Cl)c3ccccc3S2(=O)=O)c1C	102% (active)
O=C(CN1CCCc2cc(F)ccc21)NCc1ccco1	44%
CCC(C)c1ccc(Nc2nc(C)c(C)s2)cc1 (stereo not drawn)	41.7%

Structure (SMILES)	inhibition
O=c1[nH]c(=S)ccn1-c1nc(-c2ccccc2)sc1-c1ccccc1	21.2%
Cc1csc(SCc2cc(=O)c(OC(=O)c3ccc(C)c(C)c3)co2)n1	-15%
O=C(NCCc1cccc(C(F)(F)F)c1)c1ccc(CSc2ncn[nH]2)o1	36.7%
Cc1ccc(-n2nc(C(=O)c3ccc(Cl)cc3)c(N)c(C#N)c2=O)cc1	94.6% (active)
O=C(c1ccc(Cl)cc1)c1c(O)cc(-c2ccc(Cl)cc2)oc1=O	84% (active)
CC(C)C(C)NC(=O)Nc1nc(-c2ccccc2)ns1 (stereo not drawn)	83.1% (active)
CN(CC1CCCCO1)C(=O)c1cc(COc2cncc(Cl)c2)on1 (stereo not drawn)	95.4% (active)
CCc1cnc(N2CC[C@@H](c3ccc4ccccc4c3)[C@H](O)C2)nc1	86.1% (active)
O=C1c2ccccc2S(=O)(=O)N1c1ccc(Br)cc1	-53.1%
FC(F)(F)c1cccc(N2CCC(N=Cc3ccccn3)=N2)c1	93.2% (active)
CC1CCCCC1NC(=O)Cn1ccc(C(F)(F)F)n1 (stereo not drawn)	94.9% (active)
Fc1ccc(NN=C2c3ccccc3-c3ccccc32)cc1	44.1%
CCc1ccc(C2=CC(c3ccc(Br)cc3)n3nnnc3N2)cc1 (stereo not drawn)	76.2% (active)
c1ccc(OCCSc2nnc3sc4ccccc4n23)cc1	40.3%
Cc1ccc(-c2nnc(SCC(=O)NC(C)C(C)C)o2)cc1 (stereo not drawn)	87.3% (active)
COc1ccc(CC(=O)Nc2cc(-c3cccs3)nn2-c2nc(C)cc(=O)[nH]2)cc1	99.4% (active)
COCCNC(=O)N(C)CC1CCC(C)CC1 (stereo not drawn)	8.33%
CCOc1ccc2nc(NC(=O)c3ccc(C)o3)sc2c1	25.2%
COc1ccc(NC(=O)c2sc(=O)n(Cc3ccc(C)cc3)c2C)cc1OC	41.4%
Cc1cc(NC(=O)C2CC2)sc1C(=O)n1ccnc1	48.7%
Cc1cc(C)nc(Nc2cccc(OCc3nc(-c4cccs4)no3)c2)n1	29.2%
